# CYP2C9 activ: increases human cytochrome P450 2C9 activity | 96,000 tested, 1.4% active | activation factor at 5 µM | recombinant CYP2C9, luciferin-H conversion, luminescence; stronger effect = higher value; factor 1 = untreated enzyme, 0 = blocked | P11712 | AID 1024;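 active = activation factor of 2 or more for CYP2C9 at a 5 µM dose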;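 also: 0 = sulfaphenazole-blocked wells and 1 = vehicle-only wells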
# CYP2C19 inhib: inhibitors of human CYP2C19 | inhibition, % at 5 µM | CYP2C19 Supersomes, luciferin-H EGE luminescence, 30 min | 96,000 tested, 21% active | P33261 | AID 778;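 active = CYP2C19 inhibition above a set limit at 5 µM in the primary screen, cut at about 50% in these data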;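 also: plate controls were negative control wells for no effect and 2.5 mM tranylcypromine positive control for full effect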
# CYP2C9 inh: human CYP2C9 inhibition | P11712 | CYP2C9 Supersomes, luciferin-H conversion, luminescence | inhibition, % at 5 µM | 96,000 tested, 20% active | AID 777;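 active = blocking of liver enzyme CYP2C9 beyond about 50% at 5 µM, limit read from the data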
# Cav3 T inh: human Cav3.2 channel inhibition, primary screen; O95180; Cav3.2-expressing cells, Fluo-4 calcium fluorescence FDSS; stronger effect = lower value; B-score at 10 µM; 100,000 tested, 4% active; AID 449739;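 active = single-dose well whose peak fluorescence ratio is a statistical outlier from its plate by either plate-standardised score or position-corrected B-score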
# CYP2C19 activ: cytochrome P450 2C19 (human) activation; activation factor at 5 µM; P33261; recombinant CYP2C19, luciferin-H EGE luminescence; stronger effect = higher value; 0 = fully inhibited enzyme, 1 = untreated enzyme; 96,000 tested, under 10 active;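 active = activation factor of at least 2 at 5 µM in the primary screen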;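 also: 0 = wells with 2.5 mM tranylcypromine and 1 = vehicle-only wells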
# Numbers without * were called inactive; · = no result given. Most compounds without a hit are left out; they make up all but 27% or so of the library.
SMILES,CYP2C9 activ,CYP2C19 inhib,CYP2C9 inh,Cav3 T inh,CYP2C19 activ
Nc1c(C(O)(C(F)(F)F)C(F)(F)F)cc(C(O)(C(F)(F)F)C(F)(F)F)c2ccccc12,·,·,·,-0.04,·
CCOC(=O)COc1ccc(C(=O)c2ccccc2)c(O)c1,1,8,-4,-0.004,0.9
COc1ccc(C(=O)N(Cc2ccco2)C(C(=O)NC2CCCC2)c2ccc(O)cc2)cc1OC (stereo unspecified),0.4,50*,56*,-2.4,0.5
CC1=NN(C(=O)c2ccc(C)cc2)C(O)(C(F)(F)OC(F)(F)F)C1 (stereo unspecified),0.9,20,13,-0.11,0.8
Cn1c(=O)c2c(nc(CN3CCN(C(=O)c4ccco4)CC3)n2Cc2ccccc2F)n(C)c1=O,0.9,2,8,1.6,1
C=CCN1C(=NC(=O)CC)SC2CS(=O)(=O)CC21 (stereo unspecified),1,-4,4,1.2,1
COC(=O)C(Cc1ccccc1)NS(=O)(=O)c1ccccc1Br (stereo unspecified),·,·,·,-0.015,·
COc1ccc(C(=O)NCc2ccc3c(c2)cc(C)n3C)cc1,·,·,·,-1.4,·
COc1ccc(C(=S)N2CCCCCC2)cc1,·,·,·,0.097,·
Fc1ccc(-c2csc3nnc(SCc4cccnc4)n23)cc1,0.9,83*,10,-0.026,0.2
Nc1nc2n(n1)C(c1ccc(F)cc1)CC(c1ccc(F)cc1)N2 (stereo unspecified),0.9,71*,9,-0.061,0.3
COc1cccc(C2CC(c3ccc(Cl)cc3Cl)Nc3nc(N)nn32)c1 (stereo unspecified),0.5,67*,54*,-0.45,0.3
COc1ccccc1N1CCN(C(=O)c2cc3n(n2)C(C(F)(F)F)CC(c2ccco2)N3)CC1 (stereo unspecified),0.4,6,59*,-2.3,0.9
CC(C)CNC(=S)NNC(=O)c1ccc(OC(F)F)cc1,0.9,26,9,0.073,0.7
Fc1ccccc1Cn1nnc(-c2ccc3c(c2)OCO3)n1,0.4,76*,58*,-1.7,0.2
O=C(CN1CCN(S(=O)(=O)c2ccc(Br)cc2)CC1)Nc1ccccc1F,0.6,84*,37,-2.5,0.2
COc1cc(C)nc(OCCNC(=O)COc2ccc(Cl)cc2Cl)n1,0.4,73*,63*,-0.33,0.3
CO/N=C/c1ccc(Sc2ccccc2)c([N+](=O)[O-])c1,0.3,16,74*,-0.31,0.8
CCn1c(SC(C)C(=O)O)nc2sc3c(c2c1=O)CCC3 (stereo unspecified),0.3,-5,74*,1.3,1.1
COc1ccc(-c2nc3ccccc3[nH]2)cc1,0.6,65*,35,1.9,0.4
COc1cc(/C=N/n2cnnc2)ccc1OCCOc1ccccc1,0.4,82*,58*,1.2,0.2
Cc1cc(C)nc(SCC(=O)Nc2ccc(S(=O)(=O)NC(C)(C)C)cc2)n1,0.4,13,58*,1.3,0.9
CCOC(=O)C(C)n1nc(/C=C/c2ccccc2)ccc1=O (stereo unspecified),0.3,28,71*,-0.049,0.7
O=C(Cn1nc(-c2ccc(Cl)cc2)ccc1=O)N1CCN(c2ccccc2)CC1,0.5,25,52*,·,0.7
CC(=O)c1cccc(S(=O)(=O)N(Cc2cc3cc4c(cc3[nH]c2=O)OCCO4)CC2CCCO2)c1 (stereo unspecified),0.7,27,30,0.42,0.7
SMILES,CYP2C9 activ,CYP2C19 inhib,CYP2C9 inh,Cav3 T inh,CYP2C19 activ
COCCn1nnnc1C(c1cccs1)N1CCN(c2cccc(C(F)(F)F)c2)CC1 (stereo unspecified),0.7,36,28,-5.4*,0.6
Oc1ccccc1Cn1c(-c2ccccc2O)nc2ccccc21,0.3,60*,66*,-2.8,0.4
COc1ccc(C2(NC(C)=O)CCN(C(=O)c3ccco3)CC2)cc1,0.6,29,40,0.009,0.7
Cc1cccnc1NC(=O)C1CCN(S(=O)(=O)c2ccc3c(c2)CCC(=O)N3)CC1,0.7,6,26,0.14,0.9
CCCCCCNC(=O)N1C/C=C\C(c2ccc(OC)cc2)N(Cc2ccc(F)cc2)C(=O)C1 (stereo unspecified),·,·,·,-0.12,·
O=C(OCCN1C(=O)c2ccccc2C1=O)c1cc(=O)[nH]c2ccccc12,0.8,25,20,0.85,0.7
CCCc1c(C(=O)OCC)[nH]c2c1C(=O)CCC2,0.8,-2,15,-0.11,1
O=C(CCCCCN1C(=O)CCC1=O)Nc1ccc2c(c1)OCO2,0.6,25,36,0.45,0.7
NC(=O)C(c1ncc(C(F)(F)F)cc1Cl)c1c(Cl)cccc1Cl (stereo unspecified),1,45,-4,0.079,0.6
COc1cccc(C(=O)Nc2ccccc2N2CCOCC2)c1,0.5,62*,53*,·,0.4
CC(NC(=O)c1ccc(F)cc1)c1ccccc1 (stereo unspecified),1.1,23,-8,0.16,0.8
CC(=O)c1cccc(N(CC(=O)Nc2cccnc2)S(C)(=O)=O)c1,1.2,11,-24,0.044,0.9
COc1cc(C#CC#CCN2CCCCC2)ccc1O,1.8,48,-76,-0.84,0.5
Cn1c(=O)cc(SCC(=O)N2CCCC2)c2ccccc21,1.2,-5,-22,·,1.1
Nc1nnc(SCc2ccccc2Cl)s1,1.1,68*,-7,0.24,0.3
O=c1c2ccccc2c(-c2ccccc2)nn1-c1ccc(Cl)c(Cl)c1,0.8,43,20,-0.84,0.6
CCOC(=O)C(C)n1cnc2sc3c(c2c1=O)CCC3 (stereo unspecified),0.9,6,5,-0.95,0.9
O=C(Oc1ccc2c(c1)C(=O)c1ccccc1CO2)c1ccccc1,0.3,17,73*,-0.95,0.8
CC(=O)c1sc(-c2c(C)nc3sccn23)nc1C1CCCC1,0.6,14,36,·,0.9
COc1ccccc1-c1noc(-c2ccncc2)n1,0.9,89*,13,0.2,0.1
CCOC(=O)Cn1c(=O)c2c(nc3n2CCS3)n(C)c1=O,1.1,12,-6,0.65,0.9
CS(=O)(=O)N(CC(=O)Nc1cccc(Cl)c1Cl)c1ccccc1,0.2,30,78*,-0.63,0.7
COc1ccc(C(=O)N2CC=C(c3ccccc3)CC2)cc1S(=O)(=O)N1CCOCC1,0.2,86*,81*,0.72,0.1
CCCCCn1c(N2CCN(Cc3ccccc3)CC2)nc2c1c(=O)[nH]c(=O)n2C,0.6,61*,43,-0.056,0.4
C=CCn1cc(C(=O)NCCCOCC)c(=O)c2cc(S(=O)(=O)N(CC)CC)ccc21,0.4,24,56*,0.71,0.8

# Assay outcomes from PubChem.
